In PubChem BioAssay (EPA / NIEHS):
Activity calls are given as the source filed them. Rule for the calls: active = hit-call score of the fitted dose curve at least 0.9, where 1 is the maximum; inconclusive = response in the unintended direction; inactive = score below 0.9.

Target: guinea pig Sigma Receptor, Non-selective Binding, SIGMAR1 (gene 100135589) (UniProt Q60492)
Test: NVS_OR_gSIGMA_NonSelective: NovaScreen (NVS) Nuclear Receptor Binding Assay for guinea pig Sigma Receptor, Non-selective Binding (AID 2283367)
Experimental: NVS_OR_gSIGMA_NonSelective is a biochemical, single-readout assay that uses extracted gene-proteins from Guinea pig brain membranes in a tissue-based cell-free assay. Measurements were taken 1 hour after chemical dosing in a 48-well plate.NVS_OR_gSIGMA_NonSelective is one of one assay component(s) measured or calculated from the NVS_OR_gSIGMA_NonSelective assay. It is designed to make measurements of radioligand binding, a form of binding reporter, as detected with scintillation counting signals by Filter-based radiodetection technology.Data from the assay component NVS_OR_gSIGMA_NonSelective was analyzed into 1 assay endpoint. This assay endpoint, NVS_OR_gSIGMA_NonSelective, was analyzed in the positive analysis fitting direction relative to DMSO as the negative control and baseline of activity. Using a type of binding reporter, loss-of-signal activity can be used to understand changes in the binding as they relate to the gene Sigmar1. Furthermore, this assay endpoint can be referred to as a primary readout, because the performed assay has only produced 1 assay endpoint. To generalize the intended target to other relatable targets, this assay endpoint is annotated to the misc protein intended target family, where the subfamily is chaperone.
Binding assays used specific radioligands (tritiated, iodinated) with non-radioactive competitive displacement ligands in agonist or antagonist protocols (as indicated) and various reference compounds and inhibitors to titrate specific binding to receptors and transporters. Most enzyme assays (CYPs, kinases, phosphatases, proteases, HDACs) used recombinant protein and specific substrates (fluorescence mostly, some colorimetric and radioactive) and inhibitors, followed by a biochemical separation of substrate and product. All assays for the biochemical HTS were initially run in duplicate at a single concentration (10 uM for CYP450 assays and 25 uM for all others). […] Each assay was run with positive and negative controls, and concurrent controls on every plate. The follow-up (secondary) screen tested active chemical-pairs in concentration series, as well as a few additional assays not tested in the primary screen, some selected negative inactives, and several cases re-run in the concentration series for confirmatory purposes.

guinea pig Sigma Receptor, Non-selective Binding, SIGMAR1 (gene 100135589), sequence (Q60492 whole entry, looked up): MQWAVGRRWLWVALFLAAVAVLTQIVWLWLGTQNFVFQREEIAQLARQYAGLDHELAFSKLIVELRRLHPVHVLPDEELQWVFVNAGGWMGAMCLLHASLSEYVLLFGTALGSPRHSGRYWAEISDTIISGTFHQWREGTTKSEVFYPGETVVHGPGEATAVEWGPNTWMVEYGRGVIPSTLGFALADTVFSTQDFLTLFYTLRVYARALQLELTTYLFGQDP

AC50, active:
CN(C)c1ccc(C(=C2C=CC(=[N+](C)C)C=C2)c2ccc(N(C)C)cc2)cc1 14.8 µM, CCN(CC)C(=O)c1cc(S(=O)(=O)Cc2ccccc2)c(N2CCC(c3ccccc3)CC2)cc1N(CC)CCN(C)C 6.21 µM, Cc1occc1C(=O)Nc1ccc(C(=O)N2CCC(F)(F)/C(=C\C(=O)N3CCC(N4CCCCC4)CC3)c3ccccc32)cc1 2.93 µM, CCCCCCCCCCCC[N+](C)(C)C 0.123 µM, Clc1cc(Cl)c2c(c1)N=C1CCCCCN1C2 0.542 µM, COc1cc(C(=O)NC2CCN(C)CC2)ccc1Nc1ncc2c(n1)N(C1CCCC1)CC(F)(F)C(=O)N2C 9.05 µM, c1ccc(C[n+]2cccc3ccccc32)cc1 8.14 µM, CCCCOC(=O)c1ccc(O)cc1 4.2 µM, COc1cccc([C@H](O)C2CCN(CCc3ccc(F)cc3)CC2)c1OC 0.29 µM, COc1ccc2cc(S(=O)(=O)N[C@H](CC(=O)N[C@H](Cc3ccc(CN4[C@H](C)CCC[C@@H]4C)cc3)C(=O)N(C)C(C)C)c3ccc4c(c3)OCO4)ccc2c1 1.74 µM, NCc1cccc(C2CCN(C(=O)c3ccc(C#Cc4ccccc4F)o3)CC2)c1 13.2 µM, O=C1c2ccccc2C(=O)N1CCc1noc(-c2ccc(CN3CCCCCC3)s2)n1 6.76 µM, O=C1CCC(C2CCCCC2)CC1 25 µM, CCOC(=O)O[C@H](C)OC(=O)c1ccc2c(c1)cc(C(=O)NC1CCN(C(C)C)CC1)n2Cc1cc(-c2ccc(Cl)s2)on1 0.226 µM, CN(C)C(=O)C1(N2CCCCC2)CCN(CC[C@@]2(c3ccc(Cl)c(Cl)c3)CN(C(=O)c3ccccc3)CCO2)CC1 6 µM, CCCCCCCCN(C)CCCCCCCC 0.212 µM
